# According to PubChem BioAssay AID504850 (National Center for Advancing Translational Sciences (NCATS), 2011):
# Out of some 2,300 compounds screened, about 1,200 (52%) were called active. Roughly 34% stayed inconclusive and do not appear here. Calls follow the shape of the dose curve; as a rule, active = well fitted inhibition curve with a large enough effect; inconclusive = small, poorly fitted or top-dose-only effect, or effect the other way; inactive = no such curve, though single readings can be large or run the other way. So high a share suggests a set chosen from earlier hits. The list shows a part of the results.
# Experiment: Confirmation screen for delayed death inhibitors of the malarial parasite plastid, 48 hour incubation; also: nearly all actives have a fitted effect of over 65% in size
# Conditions: P. falciparum-infected erythrocytes, luciferase growth; series mostly up to 28.7 µM
# How it was run: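 Erythrocytes infected with luciferase-expressing P. falciparum (2% hematocrit, 0.1% parasitemia) incubated with compounds 48 hours at 37 C, 5% CO2, in RPMI/Albumax. Growth inhibition scored as reduced luminescence after detection reagent.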
# Potency is read from the fitted curve at half-maximal effect.
row,Structure (SMILES),Potency
1,Cc1ccc[n+](CC(=O)Nc2ccc(N(C)C)cc2)c1,inactive
2,CCn1c(Cc2ccccc2)nnc1SCC(=O)Nc1nc(C)cs1,12.6 µM (active)
3,C=CCNC(=O)c1onc(CSc2cccc3ccccc23)c1C(=O)O,inactive
4,Cc1ccc(Cn2c(C)nc3c(c2=O)c2nc4ccccc4nc2n3Cc2ccco2)cc1,7.08 µM (active)
5,CCc1ccc(Nc2n[n+](-c3ccccc3)c(-c3cccc(Cl)c3Cl)s2)cc1,3.16 µM (active)
6,CC1C/C(=C/c2ccncc2)C(=O)/C(=C/c2ccncc2)C1 (stereo unspecified),3.98 µM (active)
7,COc1cccc2sc(Nc3nnc(-c4ccccc4Cl)o3)nc12,12.6 µM (active)
8,COc1cccc(NC(=O)CSc2nc3ccccc3nc2N2CCCC2)c1,14.1 µM (active)
9,O=C(NC1CCCC1)C1CC(=O)N(CCc2ccccc2)C1 (stereo unspecified),inactive
10,COc1ccccc1N1CCN(C2CCCN(Cc3ccc(Cl)cc3)C2)CC1 (stereo unspecified),6.31 µM (active)
11,COc1ccc(CCNS(=O)(=O)c2ccc(Br)s2)cc1,inactive
12,O=C(CSc1nnc(CNc2ccc(F)cc2)o1)c1ccccc1,inactive
13,CSc1c(CC(=O)Nc2ccccc2)n(C)c2ccccc12,8.91 µM (active)
14,O=C1C(=O)c2ccccc2C(O)=C1c1cccc([N+](=O)[O-])c1,12.6 µM (active)
15,COc1cccc(C(=O)NNc2c3ccccc3nc3ccccc23)c1,10 µM (active)
16,COc1ccc(NC(=S)N(CCCN2CCCCCC2)Cc2cccs2)cc1,11.2 µM (active)
17,CCOC(=O)c1c[nH]c2cc(OCC(C)C)c(OCC(C)C)cc2c1=O,0.199 µM (active)
18,Cc1ccc(N/N=C/c2ccncc2)cc1,inactive
19,O=C(Nc1nc(-c2ccccn2)cs1)C1COc2ccccc2O1 (stereo unspecified),6.31 µM (active)
20,C=CCNC(=O)c1oc2ccc(S(=O)(=O)N3CCCCC3)cc2c1C,14.1 µM (active)
21,COc1cc(NCc2ccc3nc(N)nc(N)c3c2C)cc(OC)c1OC,0.316 µM (active)

row,Structure (SMILES),Potency
1,CC(C)C[C@H](NC(=O)c1[nH]cnc1C(=O)Nc1ccc(CNC(=O)OC(C)(C)C)cc1)C(=O)OC(C)(C)C,6.31 µM (active)
2,CCOC(=O)c1ccc(Nc2nc(=O)c3cccnc3s2)cc1,inactive
3,CCN(CC(=O)Nc1ccc(S(=O)(=O)N2CCOCC2)cc1)Cc1ccccc1,12.6 µM (active)
4,CC(CCc1ccccc1)NC(=O)COC(=O)c1ccc(S(C)(=O)=O)c([N+](=O)[O-])c1 (stereo unspecified),inactive
5,O=[N+]([O-])c1cncc([N+](=O)[O-])c1Nc1cccc(O)c1,12.6 µM (active)
6,CCOC(=O)Cn1c(S(=O)(=O)Cc2cccc(F)c2)nc(-c2ccccc2)c1-c1ccccc1,11.2 µM (active)
7,CC(=O)N(C)C1=C(N2CCOCC2)C(=O)c2ccccc2C1=O,0.631 µM (active)
8,O=C(NCCCN1CCCC1)c1ccc2c(c1)N(Cc1ccccc1F)C(=O)c1ccccc1S2=O (stereo unspecified),12.6 µM (active)
9,Cc1nnnn1/C(=C\c1ccccc1)C(=O)OCC(=O)N1CC2(C)CC1CC(C)(C)C2 (stereo unspecified),12.6 µM (active)
10,NC(=O)COc1ccc(C(=O)/C=C2/C(=O)Nc3ccccc32)cc1,inactive
11,CCn1c(=O)c(CCC(=O)N2CCOCC2)c(C)c2c(C)nn(-c3ccccc3)c21,14.1 µM (active)
12,CCOC(=O)c1c(S(=O)(=O)NCC(=O)N2CCN(c3ccccc3OC)CC2)c(C)n(C)c1C,12.6 µM (active)
13,COCCn1c(=NC(=O)/C=C/c2ccccc2)sc2cc(NC(C)=O)ccc21,10 µM (active)
14,COc1ccc(OCCOc2ccc(S(=O)(=O)N3CCCC3)cc2C(N)=O)cc1,11.2 µM (active)
15,COc1ccc(Cn2c(O)c(C=Nc3ccc(O)cc3)c3ccccc3c2=O)cc1,10 µM (active)
16,CC(C)(C)OC(=O)[C@H]1[C@H](c2ccc([N+](=O)[O-])cc2)C2(C(=O)c3ccccc3C2=O)C2c3ccccc3C=NN21 (stereo partly specified),4.47 µM (active)
17,CCc1c(C(=O)NC2CCCc3ccccc32)[nH]c(C)c1C(C)=O (stereo unspecified),inactive
18,O=S1(=O)C=C(Sc2nc3cc(Cl)ccc3o2)c2ccccc21,11.2 µM (active)
19,O=C(NC(Cc1c[nH]c2ccccc12)C(=O)Nc1ccc(F)cc1)c1cccs1 (stereo unspecified),7.08 µM (active)
20,Cc1sc2nc[nH]c(=O)c2c1-c1ccc(Cl)cc1,inactive
21,CC1(CCc2ccc3c(c2)OCO3)NCCc2c1[nH]c1ccccc21 (stereo unspecified),8.91 µM (active)

row,Structure (SMILES),Potency
1,O=S(=O)(c1ccc(OCC(O)CN2CCN(c3ccc(F)cc3)CC2)cc1)N1CCOCC1 (stereo unspecified),11.2 µM (active)
2,CC1CCCCN1C(=O)COC(=O)c1cccc(NS(=O)(=O)c2ccccc2)c1 (stereo unspecified),inactive
3,Cc1cc(C(=O)NC2CCCc3c2cnn3-c2cccc(C)c2C)no1 (stereo unspecified),inactive
4,CCc1nc(SCC(=O)Nc2ccc(N(C)C)cc2)n[nH]1,inactive
5,COCCCNC(=O)c1cc2cc3cc(OC)ccc3nc2o1,5.01 µM (active)
6,COc1ccc(-n2c(=O)/c(=C\c3cccs3)s/c2=C(/C#N)C(=O)N2CCN(C)CC2)cc1,inactive
7,O=C1C(=O)c2ccccc2C(O)=C1C1CCC(c2ccc(Cl)cc2)CC1 (stereo unspecified),0.02 µM (active)
8,CC(=O)Nc1nc2ccccc2n1Cc1ccc(C)cc1,6.31 µM (active)
9,COc1cc2c(cc1OC)CN(CC(=O)Nc1ccc(S(=O)(=O)N3CCCC3)cc1)CC2,15.8 µM (active)
10,Clc1ccc(-c2c[n+](Cc3ccc(Cl)cc3Cl)c3n2CCCCC3)cc1,1.26 µM (active)
11,COC(=O)[C@@]1(Cc2ccc(F)cc2)[C@@H]2[C@@H](CC(=O)[C@H]2CC(=O)C(=O)N(C)C)CN1C(=O)c1ccccc1,11.2 µM (active)
12,Cc1[nH]c(C)c(C(=O)/C=C/c2ccc([N+](=O)[O-])cc2)c1C,12.6 µM (active)
13,NNc1nc(-c2ccccc2Cl)c2cc(Br)ccc2n1,11.2 µM (active)
14,CCCN(CCC)S(=O)(=O)c1ccc(C(=O)NCc2ccco2)cc1,12.6 µM (active)
15,Cc1nn(C)c(C)c1C(C)NC(=O)c1ccc(OC2CCN(Cc3ccccn3)CC2)cc1 (stereo unspecified),inactive
16,CCOc1ccc(CCNC(=O)COC(=O)c2ccc(C)s2)cc1OCC,10 µM (active)
17,COc1cccc(NC(=O)c2ccc(CN3CCN(c4ccccc4)CC3)cc2)c1,15.8 µM (active)
18,CN(C)c1ccc(O)c2c1CC1CC3[C@@H](N(C)C)C(=O)C(C(N)=O)=C(O)[C@]3(O)C(=O)C1=C2O (stereo partly specified),2.24 µM (active)
19,CCN(Cc1ccccc1)C(=O)CSc1ncn[nH]1,inactive
